Data from PubChem BioAssay.
This is one part of the list. Active and inactive are the calls of the source.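 How the source made its calls, unless noted: active means mean inhibition above about 50% in the one-dose retest (limit read from the data); inactive means the rest.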

Assays:
[1] = PPC-1 cell viability loss – ATP content luminescence, cytotoxicity control for TRAIL apoptosis potentiator project, confirmation (AID 1447;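 active means reconfirmed compounds whose average cytotoxicity reaches 50% or more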;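 further: 0% = DMSO-treated cells and 100% = wells holding medium but no cells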); conditions: PPC-1 viability, ATPlite luminescence, overnight; at 5 µM; stronger effect = higher value
[2] = biological target: Sentrin-specific protease 8 (Homo sapiens) (UniProt Q96LD8); assay: human SENP8 peptidase blockers, hit retest – biochemical, luminescence, single concentration, confirmation (AID 488912;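 active means mean inhibition across replicates above about 50%, limit read from the data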); conditions: Recombinant SENP8, Z-RLRGG-aminoluciferin luminescence, 60 min; at 12.5 µM; stronger effect = higher value
[3] = biological target: Sentrin-specific protease 6 (Homo sapiens) (UniProt Q9GZR1); assay: inhibition of human SENP6 catalytic domain – biochemical, luminescence, single concentration, confirmation (AID 488915); conditions: recombinant SENP6, Z-RLRGG-aminoluciferin luminescence; at 12.5 µM; stronger effect = higher value
[4] = biological target: Sentrin-specific protease 7 (Homo sapiens) (UniProt Q9BQF6); assay: human SENP7 peptidase blockers, hit retest – biochemical, luminescence, single concentration, confirmation (AID 488917); conditions: recombinant SENP7, Z-RLRGG-aminoluciferin luminescence, 40 min; at 12.5 µM; stronger effect = higher value
Caspase-3 (Homo sapiens) = Caspase-3 (Homo sapiens) (UniProt P42574); assay: human caspase-3 activity blockade, out-of-family – biochemical, single concentration, selectivity assay for SENP inhibitor project, confirmation (AID 488918;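 active means mean inhibition above about 50%, limit read from the data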;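 further: plate controls were enzyme with DMSO for no effect and wells without caspase-3 for full effect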); conditions: purified caspase-3, Z-DEVD-aminoluciferin luminescence, 60 min; at 12.5 µM; stronger effect = higher value
[5] = Ultra-Glo luciferase signal interference – biochemical, single concentration, SENP8 reaction pre-completed, artefact control for SENP inhibitor project, confirmation (AID 488919;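 active means mean inhibition above about 50% when retested at one dose, limit read from the data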;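 further: plate controls were DMSO wells with completed reaction for no effect and substrate without enzyme for full effect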); conditions: Pre-incubated SENP8/Z-RLRGG-aminoluciferin, luciferase luminescence interference; at 12.5 µM; stronger effect = higher value
[6] = inhibition of PEG-3 promoter luciferase signal – cell-based, HeLa, luciferase reporter, single concentration, confirmation (AID 602417;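 active means at 20 µM dose, 40% or more inhibition averaged across four replicates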); conditions: HeLa PEG-Prom luciferase reporter, luminescence, overnight; at 20 µM; stronger effect = higher value
[7] = HIF-2a driven luciferase blockers, single dose – luminescence, 786-0 RCC cells, confirmation (AID 651580;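 active means mean inhibition across four replicates of at least 40 percent at the single tested concentration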); conditions: HIF-2a luciferase reporter luminescence, overnight, at 18.8 µM, stronger effect = higher value
[8] = HIF-1a luciferase reporter signal reduction – MiaPaCa-2 cells, single concentration, counter-screen for HIF-2a inhibitor project, confirmation (AID 651589;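 active means mean inhibition of the reporter signal across four replicates at the single tested dose of 50% or more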); conditions: MiaPaCa-2 HIF-1a luciferase reporter, desferoxamine, overnight; at 18.8 µM; stronger effect = higher value
PEG-3 [9] = biological target: PEG-3 (UniProt Q6IN02); assay: inhibition of PEG-3 promoter-driven reporter – cell-based, HeLa, luciferase, CREF/GAPDH counter-screen panel, dose response (AID 624167); conditions: CREF/GAPDH counter-screens; HeLa PEG-Prom luciferase reporter, overnight, run 1, dose range 1, at 100 µM (top of the series) unless noted
PEG-3 [10] = biological target: PEG-3 (UniProt Q6IN02); assay: as above; conditions: CREF/GAPDH counter-screens; HeLa PEG-Prom luciferase reporter, overnight, run 2, dose range 1, at 100 µM (top of the series) unless noted
Rat fibroblasts (CREF) [11] = assay: as above; conditions: CREF/GAPDH counter-screens; run 1, dose range 1, at 100 µM (top of the series)
Rat fibroblasts (CREF) [12] = assay: as above; conditions: CREF/GAPDH counter-screens; run 2, dose range 1, at 100 µM (top of the series)
[13] = biological target: Tumor necrosis factor receptor superfamily member 10B (Homo sapiens) (UniProt O14763); assay: viability loss of caspase-8 NB7 cells with TRAIL – with/without TRAIL, luminescence panel, confirmation (AID 651596; in the data active means activity above about 50%); conditions: NB7 neuroblastoma + caspase-8, TRAIL sensitization, NB7 Caspase-8, with TRAIL, mean of runs, at 10 µM, stronger effect = higher value
[14] = as above; conditions: NB7 neuroblastoma + caspase-8, without TRAIL, NB7 Caspase-8, without TRAIL, mean of runs, at 10 µM
[15] = biological target: COP9 signalosome complex subunit 5 (Homo sapiens) (UniProt Q92905); assay: blockers of CSN-driven cullin deneddylation – biochemical, fluorescence polarization, single concentration, SCF-Nedd8OG substrate, confirmation (AID 720654; in the data active means inhibition above about 50%;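 further: 0% = DMSO with enzyme and 100% = no enzyme wells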); conditions: Csn5 deneddylation of SCF-Nedd8OG, 90 min, at 16.6 µM, stronger effect = higher value
[16] = biological target: 72 kDa type IV collagenase (Homo sapiens) (UniProt P08253); assay: human MMP-2 inhibitors, single-point check – biochemical, fluorescence, single concentration, counter-screen for CSN deneddylation inhibitor project, confirmation (AID 720655;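 active means corrected plate-normalized z-score of 5 or more, or -5 or less, or inhibition of 15% or more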;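 further: plate controls were DMSO wells with enzyme for no effect and buffer wells lacking MMP-2 for full effect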); conditions: recombinant MMP-2, FRET substrate fluorescence, 60 min; at 16.6 µM
Prothrombin (Bos taurus) = Prothrombin (Bos taurus) (UniProt P00735); assay: thrombin cleavage blockers, FP readout – biochemical, fluorescence polarization, single concentration, counter-screen for CSN deneddylation inhibitor project, confirmation (AID 720656;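 active means inhibition at or above a set limit, with a fluorescence interference ratio between 0.5 and a set maximum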); conditions: bovine thrombin cleavage of Ub4-pepOG, at 16.6 µM, stronger effect = higher value
[17] = lowers stimulated NF-kB luciferase signal in Jurkat – cell-based, luminescence, single concentration, T-cell NF-kB inhibitor project, confirmation (AID 435020;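 active means inhibition reaching about 45% at 4 µM in either replicate, limit read from the data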;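 further: plate controls were PMA/ionomycin stimulated DMSO wells for no effect and unstimulated DMSO wells for full effect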); conditions: PMA/ionomycin-induced, 16 h, at 4 µM, stronger effect = higher value
[18] = Brca1-Bard1 BiLC signal decrease – luminescence, single concentration, counter-screen for Mdm2/MdmX interaction inhibitor project, confirmation (AID 504668; call rule not given here); conditions: Brca1/Bard1 bimolecular luciferase complementation counterscreen, at 8 µM, stronger effect = higher value
[19] = biological target: Protein Mdm4 (Homo sapiens) + E3 ubiquitin-protein ligase Mdm2 (Homo sapiens) (UniProt O15151+Q00987); assay: human Mdm2/MdmX binding disruption – cell-based, luminescence, single concentration, set 2, confirmation (AID 504601;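 active means mean inhibition of the luminescence signal across two replicates at or above 26 percent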); conditions: SaOS-2 split-luciferase Mdm2/MdmX complementation, at 8 µM, stronger effect = higher value
[20] = NF-kB reporter suppression in CF airway cells – cell-based, GFP fluorescence, single concentration, confirmation (AID 602472; in the data active means inhibition above about 40%;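 further: stimulus PAF is a Pseudomonas aeruginosa filtrate and not platelet activating factor; plate controls were DMSO wells with stimulus for no effect and unstimulated DMSO wells for full effect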); conditions: KKLEB CF airway cells, PAF-induced NF-kB-GFP fluorescence, overnight; at 5 µM; stronger effect = higher value

Chain of Caspase-3 (Homo sapiens) (P42574 28-227 limits assumed): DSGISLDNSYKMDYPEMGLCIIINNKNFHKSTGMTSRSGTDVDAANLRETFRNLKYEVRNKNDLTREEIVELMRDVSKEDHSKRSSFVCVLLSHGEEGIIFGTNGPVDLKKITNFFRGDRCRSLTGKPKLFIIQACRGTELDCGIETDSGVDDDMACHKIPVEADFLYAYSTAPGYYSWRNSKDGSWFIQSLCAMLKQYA
Chain of Sentrin-specific protease 8 (Homo sapiens) (Q96LD8 whole entry, looked up, the tested form may be a part): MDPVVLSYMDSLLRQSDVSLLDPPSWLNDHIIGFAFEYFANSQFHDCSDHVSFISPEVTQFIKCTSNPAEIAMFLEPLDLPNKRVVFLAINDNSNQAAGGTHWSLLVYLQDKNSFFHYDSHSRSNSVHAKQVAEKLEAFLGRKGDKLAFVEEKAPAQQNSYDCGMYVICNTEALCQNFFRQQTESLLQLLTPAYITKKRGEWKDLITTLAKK
Chain of Tumor necrosis factor receptor superfamily member 10B (Homo sapiens) (O14763 whole entry, looked up): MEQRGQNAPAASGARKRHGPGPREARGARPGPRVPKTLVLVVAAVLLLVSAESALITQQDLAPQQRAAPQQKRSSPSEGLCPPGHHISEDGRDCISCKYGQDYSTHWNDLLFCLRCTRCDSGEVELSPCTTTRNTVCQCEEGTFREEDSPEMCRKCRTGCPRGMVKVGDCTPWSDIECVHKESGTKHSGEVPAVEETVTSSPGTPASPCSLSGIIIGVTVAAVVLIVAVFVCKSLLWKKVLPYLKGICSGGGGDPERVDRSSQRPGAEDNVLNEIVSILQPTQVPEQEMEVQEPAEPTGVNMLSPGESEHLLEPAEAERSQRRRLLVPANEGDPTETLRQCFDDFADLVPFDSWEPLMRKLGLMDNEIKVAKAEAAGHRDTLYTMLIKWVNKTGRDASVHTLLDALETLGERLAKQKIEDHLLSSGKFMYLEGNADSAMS
Chain of PEG-3 (Q6IN02 whole entry, looked up): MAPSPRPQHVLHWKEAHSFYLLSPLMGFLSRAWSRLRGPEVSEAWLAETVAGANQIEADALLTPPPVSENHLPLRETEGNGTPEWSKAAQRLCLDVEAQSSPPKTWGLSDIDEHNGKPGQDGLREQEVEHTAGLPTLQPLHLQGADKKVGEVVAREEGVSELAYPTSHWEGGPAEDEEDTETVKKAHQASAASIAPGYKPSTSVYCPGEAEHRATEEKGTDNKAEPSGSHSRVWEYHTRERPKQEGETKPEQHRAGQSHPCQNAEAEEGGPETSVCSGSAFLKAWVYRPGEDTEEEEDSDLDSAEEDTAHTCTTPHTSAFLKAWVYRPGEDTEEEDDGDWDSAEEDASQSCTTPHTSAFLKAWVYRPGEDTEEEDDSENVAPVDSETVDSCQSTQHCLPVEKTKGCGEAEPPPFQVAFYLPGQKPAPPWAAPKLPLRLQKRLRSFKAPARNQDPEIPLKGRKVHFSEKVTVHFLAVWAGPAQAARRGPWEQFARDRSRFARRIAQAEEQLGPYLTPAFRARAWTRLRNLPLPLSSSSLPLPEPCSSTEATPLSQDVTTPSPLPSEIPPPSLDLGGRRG
Chain of Sentrin-specific protease 7 (Homo sapiens) (Q9BQF6 706-1050 limits assumed): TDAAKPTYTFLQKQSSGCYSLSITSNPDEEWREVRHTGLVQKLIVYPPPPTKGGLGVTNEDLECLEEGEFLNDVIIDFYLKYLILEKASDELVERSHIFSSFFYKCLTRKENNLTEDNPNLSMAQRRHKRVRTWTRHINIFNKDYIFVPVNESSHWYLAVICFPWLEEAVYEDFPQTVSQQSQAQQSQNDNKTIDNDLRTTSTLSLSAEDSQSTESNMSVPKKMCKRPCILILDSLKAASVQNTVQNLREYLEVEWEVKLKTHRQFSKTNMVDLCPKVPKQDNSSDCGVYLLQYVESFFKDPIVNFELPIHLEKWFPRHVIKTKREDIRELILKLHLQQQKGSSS
Chain of Sentrin-specific protease 6 (Homo sapiens) (Q9GZR1 628-1112 limits assumed): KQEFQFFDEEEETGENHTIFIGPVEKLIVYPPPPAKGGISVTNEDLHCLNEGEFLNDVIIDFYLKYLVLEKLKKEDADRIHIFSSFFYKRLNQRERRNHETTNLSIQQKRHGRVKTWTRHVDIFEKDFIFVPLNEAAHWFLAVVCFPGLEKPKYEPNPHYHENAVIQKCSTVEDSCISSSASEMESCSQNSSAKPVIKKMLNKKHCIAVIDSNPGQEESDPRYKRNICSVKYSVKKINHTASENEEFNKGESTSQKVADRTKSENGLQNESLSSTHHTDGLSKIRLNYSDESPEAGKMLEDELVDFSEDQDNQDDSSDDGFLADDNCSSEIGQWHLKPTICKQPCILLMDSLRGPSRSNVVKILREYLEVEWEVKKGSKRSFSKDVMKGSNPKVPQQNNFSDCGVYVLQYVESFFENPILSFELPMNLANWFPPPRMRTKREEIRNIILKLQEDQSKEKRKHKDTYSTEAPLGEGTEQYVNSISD
Chain of Protein Mdm4 (Homo sapiens) + E3 ubiquitin-protein ligase Mdm2 (Homo sapiens) (O15151 whole entry, looked up): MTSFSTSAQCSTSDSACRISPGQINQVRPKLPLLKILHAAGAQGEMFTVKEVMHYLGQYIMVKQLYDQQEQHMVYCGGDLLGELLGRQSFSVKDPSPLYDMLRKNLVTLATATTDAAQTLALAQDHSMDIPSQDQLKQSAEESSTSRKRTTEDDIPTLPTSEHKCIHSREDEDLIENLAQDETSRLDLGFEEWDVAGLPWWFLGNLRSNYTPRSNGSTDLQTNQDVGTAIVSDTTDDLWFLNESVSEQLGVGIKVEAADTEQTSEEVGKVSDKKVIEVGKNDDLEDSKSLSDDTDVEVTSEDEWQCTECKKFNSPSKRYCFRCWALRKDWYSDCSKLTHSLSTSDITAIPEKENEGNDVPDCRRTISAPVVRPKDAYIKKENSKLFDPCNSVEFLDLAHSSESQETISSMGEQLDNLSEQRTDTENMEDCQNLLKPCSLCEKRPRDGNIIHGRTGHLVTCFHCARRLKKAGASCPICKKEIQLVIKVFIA
Chain of Protein Mdm4 (Homo sapiens) + E3 ubiquitin-protein ligase Mdm2 (Homo sapiens) (Q00987 whole entry, looked up): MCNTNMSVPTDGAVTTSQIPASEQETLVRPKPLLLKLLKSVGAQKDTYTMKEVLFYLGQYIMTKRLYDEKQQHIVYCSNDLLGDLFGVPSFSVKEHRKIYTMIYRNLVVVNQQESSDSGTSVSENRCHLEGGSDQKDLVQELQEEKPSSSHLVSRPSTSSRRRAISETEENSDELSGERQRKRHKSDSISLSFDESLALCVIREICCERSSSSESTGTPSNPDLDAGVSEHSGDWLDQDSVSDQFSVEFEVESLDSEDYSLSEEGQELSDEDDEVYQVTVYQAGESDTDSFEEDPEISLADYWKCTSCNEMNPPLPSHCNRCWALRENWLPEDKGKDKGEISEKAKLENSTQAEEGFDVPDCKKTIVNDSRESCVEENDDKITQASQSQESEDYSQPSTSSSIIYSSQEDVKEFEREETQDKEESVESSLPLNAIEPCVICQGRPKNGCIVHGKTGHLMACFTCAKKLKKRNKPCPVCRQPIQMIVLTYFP
Chain of COP9 signalosome complex subunit 5 (Homo sapiens) (Q92905 whole entry, looked up, one chain of several): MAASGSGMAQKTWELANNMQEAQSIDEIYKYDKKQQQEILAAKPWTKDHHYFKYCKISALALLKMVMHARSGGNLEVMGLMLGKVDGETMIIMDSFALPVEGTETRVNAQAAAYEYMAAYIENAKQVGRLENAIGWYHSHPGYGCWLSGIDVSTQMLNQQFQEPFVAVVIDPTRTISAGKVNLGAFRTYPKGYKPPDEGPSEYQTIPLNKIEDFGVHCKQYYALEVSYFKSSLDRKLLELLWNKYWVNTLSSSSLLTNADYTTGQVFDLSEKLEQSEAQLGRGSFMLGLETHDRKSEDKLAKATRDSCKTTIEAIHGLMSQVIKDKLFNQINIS
Chain of Prothrombin (Bos taurus) (P00735 whole entry, looked up): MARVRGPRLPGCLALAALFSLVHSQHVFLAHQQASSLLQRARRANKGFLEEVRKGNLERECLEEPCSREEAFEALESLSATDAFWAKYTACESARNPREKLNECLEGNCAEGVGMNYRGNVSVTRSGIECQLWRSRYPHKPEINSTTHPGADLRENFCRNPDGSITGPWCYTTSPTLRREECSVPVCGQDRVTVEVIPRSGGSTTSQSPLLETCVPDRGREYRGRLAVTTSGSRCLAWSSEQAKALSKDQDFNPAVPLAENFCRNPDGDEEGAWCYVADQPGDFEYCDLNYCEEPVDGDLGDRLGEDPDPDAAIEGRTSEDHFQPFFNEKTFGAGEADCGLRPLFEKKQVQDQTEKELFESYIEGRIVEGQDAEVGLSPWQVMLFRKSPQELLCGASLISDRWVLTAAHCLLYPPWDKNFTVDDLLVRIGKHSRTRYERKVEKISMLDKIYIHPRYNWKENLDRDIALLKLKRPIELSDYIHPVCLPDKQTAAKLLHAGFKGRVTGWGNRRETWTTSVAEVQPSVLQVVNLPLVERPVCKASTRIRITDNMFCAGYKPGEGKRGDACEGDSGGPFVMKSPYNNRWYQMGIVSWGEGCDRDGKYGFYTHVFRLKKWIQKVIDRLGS
Chain of 72 kDa type IV collagenase (Homo sapiens) (P08253 whole entry, looked up): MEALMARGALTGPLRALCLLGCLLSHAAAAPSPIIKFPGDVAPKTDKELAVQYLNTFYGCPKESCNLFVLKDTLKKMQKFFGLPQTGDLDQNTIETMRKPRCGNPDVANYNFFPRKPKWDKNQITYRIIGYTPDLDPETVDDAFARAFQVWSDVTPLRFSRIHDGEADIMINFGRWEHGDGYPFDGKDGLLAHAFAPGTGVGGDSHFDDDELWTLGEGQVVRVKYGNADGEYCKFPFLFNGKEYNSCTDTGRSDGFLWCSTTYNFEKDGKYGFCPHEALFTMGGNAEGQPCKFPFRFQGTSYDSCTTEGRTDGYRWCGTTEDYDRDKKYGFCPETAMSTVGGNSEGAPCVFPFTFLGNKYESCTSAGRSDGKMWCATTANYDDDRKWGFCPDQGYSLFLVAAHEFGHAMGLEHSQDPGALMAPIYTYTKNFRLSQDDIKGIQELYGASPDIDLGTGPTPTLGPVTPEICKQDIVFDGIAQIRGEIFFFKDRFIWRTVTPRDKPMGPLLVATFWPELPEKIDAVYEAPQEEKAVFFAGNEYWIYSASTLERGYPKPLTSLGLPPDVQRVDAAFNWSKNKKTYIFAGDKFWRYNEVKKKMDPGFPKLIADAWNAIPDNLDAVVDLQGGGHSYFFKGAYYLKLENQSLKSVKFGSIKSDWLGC

With `COc1cc(SC)ccc1C(=O)Nc1nc(C)cs1` the cytotoxicity [1] was 95.8% (active), the inhibition [2] was 89.6% (active) and the inhibition [3] was 98.7% (active). For the same compound, the inhibition [4] was 100% (active), the inhibition (Caspase-3 (Homo sapiens)) was 95.3% (active) and the inhibition [5] was 46.2% (inactive). For the same compound, the inhibition [6] was 83% (active), the inhibition [7] was 92.8% (active) and the inhibition [8] was 96.9% (active). It also gave an inhibition (PEG-3 [9]) of 96.4%, an inhibition (PEG-3 [10]) of 95.2% and an inhibition (Rat fibroblasts (CREF) [11]) of 98.6%. For the same compound, the inhibition (Rat fibroblasts (CREF) [12]) was 99.8%, the activity [13] was 98.2% and the activity [14] was 97.8%.
With `COc1cccc(/C=C/c2ccc3ccccc3n2)c1OC(C)=O` the cytotoxicity [1] was 74.4% (active), the activity [13] was 67.2% and the activity [14] was 60.8%.
For `CCC(C)Cn1c(O)cc2nn(-c3nc4ccccc4s3)c(=O)c-2c1C` (configuration not stated), the cytotoxicity [1] was 53.8% (active), the inhibition [6] was 94.5% (active) and the inhibition [15] was 102% (active). The inhibition [16] was 16% (active), the inhibition (Prothrombin (Bos taurus)) was -1.66% (inactive) and the inhibition (PEG-3 [9]) was 99%. It also gave an inhibition (PEG-3 [10]) of 101%, an inhibition (Rat fibroblasts (CREF) [11]) of 72.9% and an inhibition (Rat fibroblasts (CREF) [12]) of 68.7%.
For `Cc1c(/C=N\NC(=O)c2cc3ccccc3o2)c2ccccc2n1C`, the inhibition [17] was -0.3% (inactive).
For `COc1cc(C(=O)NN(CCC#N)C2=NS(=O)(=O)c3ccccc32)cc(OC)c1OC`, the inhibition [17] was -119% (inactive).
In the case of `Cc1ccc(-c2cn3cc(C)ccc3n2)cc1`, the cytotoxicity [1] is reported as 85.8% (active), the inhibition [2] is reported as 54.3% (active) and the inhibition [3] is reported as 91.7% (active). The inhibition [4] was 101% (active), the inhibition (Caspase-3 (Homo sapiens)) was 95% (active) and the inhibition [5] was 39.4% (inactive). For the same compound, the inhibition [18] was 29% (active), the inhibition [6] was 82% (active) and the inhibition (PEG-3 [9]) was 96.6%. The inhibition (PEG-3 [10]) was 96.4%, the inhibition (Rat fibroblasts (CREF) [11]) was 98.1% and the inhibition (Rat fibroblasts (CREF) [12]) was 96.8%.
In the case of `O=C(NC(Nc1nc2ccc([N+](=O)[O-])cc2s1)(C(F)(F)F)C(F)(F)F)c1ccccc1`, the inhibition [17] is reported as 80.7% (active).
In the case of `Clc1ccc2nc(-c3ccccc3)nc(C(Cl)Cl)c2c1`, the cytotoxicity [1] is reported as 76.5% (active), the inhibition [7] is reported as -30.4% (inactive) and the inhibition [8] is reported as 104% (active).
For `COc1ccc(CNS(=O)(=O)c2cc(-c3cc(C)no3)ccc2C(C)C)cc1`, the inhibition [17] was 41.9% (inactive).
In the case of `COc1cc(SC)ccc1C(=O)Nc1cc(C)ccn1`, the cytotoxicity [1] is reported as 53.4% (active), the inhibition [2] is reported as 39.8% (inactive) and the inhibition [3] is reported as 40.9% (inactive). For the same compound, the inhibition [4] was 78.8% (active), the inhibition (Caspase-3 (Homo sapiens)) was 43.8% (inactive) and the inhibition [5] was 51% (active).
For `Cc1nc2cc(NC(=O)Nc3cccc(F)c3)ccc2n1C`, the cytotoxicity [1] was 51.2% (active), the activity [13] was 72.3% and the activity [14] was 65.2%.
In the case of `COc1ccc(-c2cn3ccc(C)cc3n2)cc1`, the cytotoxicity [1] is reported as 89.4% (active), the inhibition [2] is reported as -5.4% (inactive) and the inhibition [3] is reported as 88.1% (active). For the same compound, the inhibition [4] was 99.5% (active), the inhibition (Caspase-3 (Homo sapiens)) was 95.2% (active) and the inhibition [5] was 91.2% (active). The activity [13] was 82.7% and the activity [14] was 81.1%.
In the case of `COc1cc2c(cc1OC)CN(C(=O)c1cc(=O)c3ccccc3o1)CC2`, the inhibition [17] is reported as 21.4% (inactive).
In the case of `CC(=O)Nc1ccc(Nc2c3ccccc3nc3ccccc23)cc1`, the inhibition [17] is reported as 26.9% (inactive).
For `Cc1ccc(SCCSc2ncccn2)cc1`, the inhibition [17] was -64.3% (inactive).
For `Cc1ccc(N2CCN(c3ccc([N+](=O)[O-])cn3)CC2)c(C)c1`, the inhibition [17] was 15.2% (inactive).
With `C/C(=N\NC(=O)c1ccccc1F)c1ccccn1` the inhibition [17] was 4.3% (inactive).
In the case of `COc1ccc(C(=O)Nc2ccccc2C(=O)N/N=C/c2ccc(O)c(OC)c2)cc1`, the cytotoxicity [1] is reported as 96.5% (active), the inhibition [2] is reported as 97.3% (active) and the inhibition [3] is reported as 98.5% (active). For the same compound, the inhibition [4] was 102% (active), the inhibition (Caspase-3 (Homo sapiens)) was 98.4% (active) and the inhibition [5] was 83.7% (active).
With `Cc1ccc(-c2nc3ccccc3[nH]2)cc1N` the cytotoxicity [1] was 49.3% (inactive), the inhibition [2] was 91.6% (active) and the inhibition [3] was 92% (active). For the same compound, the inhibition [4] was 102% (active), the inhibition (Caspase-3 (Homo sapiens)) was 96.7% (active) and the inhibition [5] was 92.3% (active).
With `O=C(NCc1ccc2c(c1)OCO2)c1cc([N+](=O)[O-])ccc1N1CCOCC1` the inhibition [17] was 38.1% (inactive).
For `COc1cc(/C=N/O)ccc1OCc1ccc([N+](=O)[O-])cc1`, the inhibition [17] was -119% (inactive).
With `O=C(/C=C/c1ccc([N+](=O)[O-])o1)NNC(=O)c1ccc(F)cc1` the inhibition [17] was 45.4% (inactive).
In the case of `O=C(/C=C/c1ccc(Cl)c([N+](=O)[O-])c1)c1ccc(O)cc1`, the cytotoxicity [1] is reported as 4.1% (inactive), the inhibition [19] is reported as 103% (active) and the inhibition [6] is reported as 98.9% (active). For the same compound, the inhibition [20] was -37.9% (inactive), the inhibition [7] was 20.2% (inactive) and the inhibition [8] was 105% (active). The inhibition (PEG-3 [9]) was 102%, the inhibition (PEG-3 [10]) was 99.1% and the inhibition (Rat fibroblasts (CREF) [11]) was 99.1%. For the same compound, the inhibition (Rat fibroblasts (CREF) [12]) was 98.7%.
For `O=C(Nc1ccc(NC(=O)c2cccs2)cn1)c1ccco1`, the cytotoxicity [1] was 42.1% (inactive), the activity [13] was 63.1% and the activity [14] was 71.5%.
For `Cc1ccc(-c2cc(C(=O)N/N=C/C=C/c3ccco3)c3ccccc3n2)cc1C`, the cytotoxicity [1] was 56.4% (active), the activity [13] was 59.7% and the activity [14] was 70.4%.
With `CC(=O)c1sc(NC(=O)c2ccc(C)cc2)nc1C` the cytotoxicity [1] was 52.3% (active), the inhibition [2] was -24.9% (inactive) and the inhibition [3] was -17.1% (inactive). The inhibition [4] was 3.1% (inactive), the inhibition (Caspase-3 (Homo sapiens)) was 6% (inactive) and the inhibition [5] was -5.6% (inactive). For the same compound, the activity [13] was 68.5% and the activity [14] was 68.1%.
